Compounds with a hit are over-represented: about 14% of the library has one in this group of screens.
Shiga toxin inh: A qHTS for Small Molecule Inhibitors of Shiga Toxin. 9.2% of 290,000 active. inhibition, % at 38.7 µM. Vero cells, Shiga toxin protein synthesis inhibition reporter; in the data active means inhibition mostly above about 28%, no sharp cut-off; inactive means mostly below about 43%; further: 0% is about no effect
LmPK inh: qHTS Assay for Inhibitors of Leishmania Mexicana Pyruvate Kinase (LmPK). purified LmPK, Kinase-Glo ATP luminescence, 1 h. Potency, µM (doses to about 57.5 µM), for inactives: top-dose activity change, negative = inhibition, most hits filed as inhibitors. 0.37% of 290,000 active. AID 1721, 2009; further: potency means the concentration at half of the fitted maximal effect; on the % scale 0 is the no-effect control and ±100 the full control effect
Target sequence (Q27686 whole entry, looked up): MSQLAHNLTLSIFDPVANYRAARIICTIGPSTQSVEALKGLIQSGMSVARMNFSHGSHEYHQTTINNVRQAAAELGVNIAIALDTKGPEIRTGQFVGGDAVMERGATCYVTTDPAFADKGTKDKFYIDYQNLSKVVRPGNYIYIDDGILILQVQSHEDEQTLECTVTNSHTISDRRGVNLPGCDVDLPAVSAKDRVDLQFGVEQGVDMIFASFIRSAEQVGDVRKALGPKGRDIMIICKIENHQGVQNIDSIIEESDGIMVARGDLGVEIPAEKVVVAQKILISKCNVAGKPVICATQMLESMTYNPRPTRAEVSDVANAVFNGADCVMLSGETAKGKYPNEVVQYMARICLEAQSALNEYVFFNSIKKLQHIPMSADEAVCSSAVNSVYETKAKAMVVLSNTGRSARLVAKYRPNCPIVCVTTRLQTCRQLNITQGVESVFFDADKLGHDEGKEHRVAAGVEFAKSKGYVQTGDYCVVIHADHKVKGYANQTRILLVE
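0.1 nM LmPK, 0.5 mM PEP, 0.1 mM ADP; 50 mM imidazole pH 7.2, 7 mM MgCl2, 50 mM KCl; 1 h RT. Kinase-Glo luminescence readout, normalized to no-enzyme (full inhibition) and uninhibited wells.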
Cycloheximide cs: Cycloheximide Counterscreen for Small Molecule Inhibitors of Shiga Toxin. max response, %. 12% of 300,000 active. cell reporter, cycloheximide protein synthesis inhibition counterscreen; in the data active means max response mostly above about 13%, no sharp cut-off; inactive means mostly below about 14%; further: read at 38.3 µM for the half of the compounds with a filed dose; 0% is about no effect
Giardia FBPA inh: qHTS Assay for Inhibitors of Fructose-1,6-bisphosphate Aldolase from Giardia Lamblia; Potency, µM (titrated, usually from 59.6 µM), without a hit: at the highest dose activity, negative = inhibition, hits mostly inhibitors; 0.71% of 290,000 active; purified Giardia FBPA; A8B2U2; further: potency means the concentration at half of the fitted maximal effect; on the % scale 0 is the no-effect control and ±100 the full control effect; nearly all actives have a fitted effect of over 55% in size
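40 nM FBPA preincubated 10 min at RT with compound (up to 57.5 uM final), then substrate plus GAPDH/TPI/NAD/arsenate coupling and diaphorase/resazurin added. Fluorescence read after 20 min at RT, 525/598 nm.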
NS1 inh: qHTS Assay for Inhibitors of Influenza NS1 Protein Function; Potency, µM (doses to about 46.1 µM), for inactives: at the highest dose activity, positive = more growth; 0.4% of 270,000 active; AID 2326, 2010; calls by dose curve; further: potency means the concentration at half of the fitted maximal effect; actives are rising curves; nearly all actives have a fitted effect of over 50% in size
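OD600 was taken as the measure of yeast growth restored by compound in an NS1-expressing S. cerevisiae strain. Cells had been washed out of glucose medium and diluted 1:100 into galactose -URA medium, pH 6.0.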
* = called active by the depositor; ? = inconclusive; nt = no result shown; [ ] = dose if it differs, or a comment. Unless noted, the call rests on the fitted dose curve; in most records, active means well fitted curve in the direction sought with a large enough effect; inconclusive means small, poorly fitted or top-dose-only effect, or another doubt; inactive means no such curve, though single readings can be large; an effect the other way counts as inactive or inconclusive.

SMILES	Shiga toxin inh	LmPK inh	Cycloheximide cs	Giardia FBPA inh	NS1 inh
CCC1CCCCN1C(=O)COc1ccc(N(C)S(=O)(=O)c2ccc(C)cc2)cc1 (stereo unspecified)	22	-9%	1	16%	-32%
CS(=O)(=O)Nc1cccc(-c2cc(Nc3ccccc3)ncn2)c1	nt	nt	nt	-5%	nt
COc1ccc2c(Cl)c(C(=O)NCCc3ccc(S(N)(=O)=O)cc3)sc2c1	nt	-1%	-2	8%	5%
CCOc1ccc2nc(NC(=O)CS(=O)(=O)c3ccc(C)cc3)sc2c1	20	9%	25	0%	5%
O=c1oc2cc(OCc3nn[nH]n3)ccc2c2c1CCCC2	12	1%	-1	-14%	?
O=S(=O)(c1ccccc1)c1nc(-c2ccco2)oc1NCCCN1CCOCC1	14	1%	-2	-2%	7%
Cc1nn(C)cc1CNC(=O)Nc1cccc(Cl)c1	90*	-3%	67*	-2%	5%
Cc1cc(OCC(=O)N2CCOCC2)cc2oc(=O)c3ccccc3c12	36*	-2%	21*	1%	-10%
COc1cccc2c(=O)ccoc12	39	1%	12*	-5%	-7%
Cc1ccccc1Cn1c(=O)n(CCCC(=O)NCc2ccco2)c(=O)c2ccccc21	14	-3%	14*	8%	-1%
Fc1ccccc1-c1nc(NCc2ccco2)c2ccccc2n1	-8	0%	-2	4%	-2%
COc1ccc(C2=C(N)c3ccccc3C2=O)cc1	102	-1%	42*	-4%	-6%
CN(C)c1ccc(C(=O)OCC(=O)NCCC2=CCCCC2)cc1	10	2%	1	0%	nt
CN(C)Cc1ccccc1-c1cc(N(C)Cc2ccco2)ncn1	nt	nt	nt	6%	nt
O=C(NCc1ccc2c(c1)OCO2)c1ccccn1	-6	-1%	20*	6%	5%
CC1(C)CCC(=O)N2CC[C@H]3C[C@H](OC(=O)Nc4ccccc4)C[C@@H]1[C@H]32	39*	-5%	36*	9%	-35%
O=C(Cn1cc(SCc2ccc(F)cc2)c2ccccc21)N1CCOCC1	16*	-6%	36*	-19%	-6%
O=C(/C=C/c1ccc(OCCCF)cc1)N1CCOCC1	66*	4%	30*	13%	2%
Cn1nccc1C(=O)NC(=S)Nc1sc2c(c1C#N)CCCCC2	34	-2%	17	-15%	4%
O=S(=O)(NCCO)c1cc[c]([Sb])cc1	nt	nt	nt	nt	-6%
COc1cc(OC)cc(C(=O)Oc2c(CN3CCOCC3)cc(Cl)c3cccnc23)c1	35	10%	8.0*	?	-3%
C=C1N(C)c2cc([N+](=O)[O-])c(N)cc2C1(C)C	14	-8%	8	4.5µM*	3%
CCN(CC)CCN(Cc1cc2ccc(C)cc2[nH]c1=O)C(=O)Nc1ccc(Cl)cc1	78*	6%	38*	2%	-35%
NC(N)=N/N=C\c1ccc(C2CCNCC2)cc1	nt	nt	nt	nt	-1%
CCOC(=O)c1nc(C)sc1-c1ccnn1S(=O)(=O)c1ccccc1C(F)(F)F	-4	2%	6	-11%	2%
SMILES	Shiga toxin inh	LmPK inh	Cycloheximide cs	Giardia FBPA inh	NS1 inh
Cc1[nH]c2ccccc2c1/C=N/NC(=O)CNC(=O)c1cccs1	14	1%	3	-4%	0%
CC(C)OCCCNC(=O)c1cn(C)c2ccc(S(=O)(=O)N(C)C3CCCCC3)cc2c1=O	1	3%	-2	nt	11%
Cc1cc(NC(=O)c2cc(-c3cccs3)on2)no1	114*	-1%	29*	2%	-16%
COc1ccccc1/C=C\C(=O)OC[C@@H]1CCCN2CCCC[C@H]12	nt	nt	nt	0%	nt
O=C(Nc1cccc(Cl)c1)Nc1ccc2c(c1)OCO2	73*	0%	48*	-14%	-21%
Cc1ccc(C(=O)COC(=O)c2ccc(O)cc2)cc1	94*	0%	33*	9%	-3%
CCCNC(=O)CSc1n[nH]c(=O)n1CCc1ccccc1	-6	-3%	-1	4%	?
C[C@@H](CO)[C@H](/C=C/c1ccccc1)CCO[Si](c1ccccc1)(c1ccccc1)C(C)(C)C	-3	nt	13	0%	nt
O=C(CCC1CCCC1)Nc1ccc([N+](=O)[O-])cn1	54*	0%	35*	9%	-2%

High-throughput results as filed in PubChem.
